Data on 40 compounds can be found in PubChem BioAssay (NCI).

About 79,000 compounds went through this panel and 15% of them were active in at least one assay; those are over-represented in the sample as a whole. Active and inactive are the calls of the source. Rule as the data show it: active = growth inhibition above about 70%; inactive = the rest. Where a SMILES comes first, the peptide text is derived from it. [ ]: non-standard residue; d: D form. The star is where a group is joined. ξ: configuration not given here. NMeY = CN[C@@H](Cc1ccc(O)cc1)C(=O)O; Cbz = O=C(OCc1ccccc1)*; ξA = CC(N)C(=O)O

This experiment is described as follows: NCI Yeast Anticancer Drug Screen. Data for the sgs1 mgt1 strain (AID 161).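 Also: 0% = growth of cultures given vehicle only.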 The note with it: S. cerevisiae sgs1 mgt1 strain, at 50.0 µM, hits give high values. In a few lines:
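Test agents were incubated with a DNA-repair-mutant yeast strain. Growth was then read and compared against vehicle-treated controls.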
For the compound `O=C1CCC(=O)O1`, the growth inhibition is -11.7% (inactive).

For the compound `O=C1C2C3C=CC(CC3)C2C(=O)C2C3C=CC(C3)C12` (stereo not given), the growth inhibition was 26.9% (inactive).

Regarding `COc1ccc2c3c(c(C(=O)O)oc13)CCC2`, the growth inhibition is -3.8% (inactive). Next, `COc1ccc2nc3cc(Cl)ccc3c(NCCCNCCCNc3c4ccc(Cl)cc4nc4ccc(OC)cc34)c2c1`: -9.1% (inactive).

Consider `CC(c1ccccc1)C1OCC(CCCCO)O1` (stereo not given), for which the growth inhibition is -10.7% (inactive). In the case of `CCc1cccc(CC)c1N=C(NC(=O)c1ccc(Br)cc1)SC`, the growth inhibition is -4.7% (inactive).

For the compound `Oc1ccc(NCc2ccccc2)cc1`, the growth inhibition was 16.9% (inactive).

`COc1cccc(NC(=S)NC(=O)c2ccccc2)c1`: the growth inhibition is 96.2% (active). For `C/C(CC(O)(C(F)(F)F)C(F)(F)F)=N\NC(N)=S`, the growth inhibition was -12.9% (inactive). For `Cc1ccc(C(C(=O)O)c2ccc(C)cc2)cc1` the value was 44.9% (inactive); for `CC1CC([NH-])C([NH-])C(C)(C)C1.[Cl][Pt+2][Cl]` (stereo not given), -9.95% (inactive). Consider `Cc1[nH]c2ccccc2c1C(=O)Cc1ccc(Cl)cc1Cl`, for which the growth inhibition is 32.2% (inactive).

For `CC(=O)Nc1ccc(S(=O)(=O)Oc2noc3ccc(Br)cc23)cc1`, the growth inhibition is -23% (inactive). Next, `CCCCC(CCCC)NCC(C)OC(=O)c1ccc(N)cc1` (stereo not given): 0.5% (inactive); `O=C(Nc1c(Cl)cccc1Cl)Oc1cccnc1`: -9.1% (inactive); `c1nnco1`: -2.5% (inactive). As for `O=C/C=C/N=c1ccn(O)cc1`, the growth inhibition was 3.05% (inactive). Regarding `CO/N=C1\C(O)CC2C(C)(CCC3C2(C)CCC2(C)C4CC(C)(C)CCC4(C)CCC32C)C1C` (stereo not given), the growth inhibition was -18.5% (inactive). On to `CC(C)(C)OC(=O)NC(Cc1ccccc1)C(=O)OCN1C(=O)C2C3C=CC(C2C1=O)C1C2C(=O)N(COC(=O)C(Cc4ccccc4)NC(=O)OC(C)(C)C)C(=O)C2C31` (stereo not given), for which the growth inhibition was -0.5% (inactive).

Turning to `CC1=NN(C(=O)c2ccncc2)C(=O)C1N=Nc1ccc([N+](=O)[O-])cc1Cl` (stereo not given), the growth inhibition was 21.3% (inactive).

Take `Cc1ccc(C2(C)CC/C(=N/N=C3/CCC(C)(c4ccc(C)c(C)c4)c4cc(C)c(C)cc43)c3cc(C)c(C)cc32)cc1C` (stereo not given): the growth inhibition is -27.9% (inactive). On to `O=S(=O)(N=N/C=C1\C=CC=CN1O)c1cccs1`, for which the growth inhibition is -8.25% (inactive). On to `O=C(/C=C(\C(=O)c1ccccc1)c1ccccc1)c1ccc(Cl)cc1`, for which the growth inhibition is -4.45% (inactive).

Regarding `C=CCSc1nc2ccc(NCn3c(=S)sc4ccccc43)cc2s1`, the growth inhibition is 85.7% (active). Turning to `CCC/C=C/C=C\C(=O)O[C@@H]1[C@@H](C)[C@]2(O)[C@@H]3C=C(C)C(=O)[C@H]3CC(COC(C)=O)=C[C@H]2[C@@H]2C(C)(C)[C@]12OC(C)=O`, the growth inhibition is -8.1% (inactive).

As for `O=C1CCCCC1O` (stereo not given), the growth inhibition is -15.2% (inactive). Next, `COc1ccc(C[C@@H](C(=O)N[C@@H](C)C(N)=O)N(C)C(=O)[C@@H]2CCCN2C(=O)[C@H](CC(C)C)NC(=O)C(C)NC(=O)OCc2ccccc2)cc1` (stereo not given in full) (Cbz-[ξA]LP[NMeY](Me)A-NH2): -7.95% (inactive). Turning to `Cc1ccc(N=Nc2ccc(C)cc2NC(=O)c2ccc(Cl)cc2)cc1`, the growth inhibition was 17.1% (inactive). Take `O=C1c2ccc3ccccc3c2C(=O)c2ccc3ccccc3c21`: the growth inhibition was -3.65% (inactive).

In the case of `CCOC(=O)c1c(-c2ccc(OC)cc2)c(C#N)c(=S)n(C2OC(COC(C)=O)C(OC(C)=O)C(OC(C)=O)C2OC(C)=O)c1-c1ccccc1` (stereo not given), the growth inhibition is -3.2% (inactive).

As to `COc1ccc(C(=O)Oc2ccccc2C)cc1`, the growth inhibition was -6.1% (inactive). For the compound `O=C1Oc2cc3c(c4cccc1c24)O[C@H](c1ccccc1)[C@@H](c1ccccc1)[C@@H]3c1ccc(Cl)cc1`, the growth inhibition was -2.4% (inactive). On to `CN1C(=O)C(=O)n2c(cc3ccccc32)C1=O`, for which the growth inhibition was 7.25% (inactive).

Take `Cc1cc(C)c(C2CNCc3cc4c(cc32)CNCC4c2c(C)cc(C)cc2C)c(C)c1` (stereo not given): the growth inhibition was -46% (inactive). As to `NCCO`, the growth inhibition is -11.8% (inactive).

Consider `Cc1ccc(S(=O)(=O)Nc2nc3ccccc3c(=O)n2C2CCCCC2)cc1`, for which the growth inhibition is -43.2% (inactive). For the compound `O=C1OC(c2ccc3c(c2)CCCC3)=C/C1=C/c1ccc2c(c1)OCO2`, the growth inhibition was 14.1% (inactive).

Regarding `O=C(Nc1cccc2ccccc12)OCC1CC1`, the growth inhibition is -4.55% (inactive). For `O=C1OCC2C(=O)N3Cc4cc5ccccc5nc4C3CC12` (stereo not given) the value was -2.5% (inactive); for `C/C(=N/NC(=O)NN)c1cccc(O)c1`, -16.6% (inactive).
